Screening results from PubChem BioAssay.
CYP2C9 inh – blockers of cytochrome P450 2C9 activity – biochemical, luminescence, ADME assay, primary screen; AID 777, 2007; inhibition, % at 5 µM; CYP2C9 Supersomes, luciferin-H conversion; P11712; actives 20% (n = 96,000);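 active = blocking of liver enzyme CYP2C9 beyond about 50% at 5 µM, limit read from the data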
CYP2C19 act – human CYP2C19 activators, primary screen, biochemical, luminescence | activation factor at 5 µM | recombinant CYP2C19, luciferin-H EGE luminescence; hits give high values; 0 = fully inhibited enzyme, 1 = untreated enzyme | Cytochrome P450 2C19 (Homo sapiens), P33261 | 96,000 tested, under 10 active;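 active = activation factor of at least 2 at 5 µM in the primary screen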;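 also: 0 = wells with 2.5 mM tranylcypromine and 1 = vehicle-only wells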
CYP2C9 activ – human CYP2C9 activators, primary screen, biochemical, luminescence; AID 1024, 2008; activation factor at 5 µM; recombinant CYP2C9, luciferin-H conversion; hits give high values; factor 1 = untreated enzyme, 0 = blocked; actives 1.4% (n = 96,000); Cytochrome P450 2C9 (Homo sapiens), P11712;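 active = activation factor of 2 or more for CYP2C9 at a 5 µM dose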;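 also: 0 = sulfaphenazole-blocked wells and 1 = vehicle-only wells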
sEH activator – soluble epoxide hydrolase activators, primary screen, biochemical, human sEH; Bifunctional epoxide hydrolase 2 (Homo sapiens), P34913; purified human sEH enzymatic activity, activator screen; activation, % at 2 µM; actives 0.04% (n = 91,000); in the data active = activation above about 37%
CYP2C19 inhib – blockers of cytochrome P450 2C19 activity – biochemical, luminescence, ADME assay, primary screen; CYP2C19 Supersomes, luciferin-H EGE luminescence, 30 min; inhibition, % at 5 µM; actives 21% (n = 96,000); AID 778, 2007;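 active = CYP2C19 inhibition above a set limit at 5 µM in the primary screen, cut at about 50% in these data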;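 also: plate controls were negative control wells for no effect and 2.5 mM tranylcypromine positive control for full effect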
sEH inh – soluble epoxide hydrolase inhibitors, primary screen, biochemical, human sEH; AID 707, 2007; recombinant human sEH enzymatic activity assay; Bifunctional epoxide hydrolase 2 (Homo sapiens), P34913; actives 0.34% (n = 91,000); inhibition, % at 2 µM; in the data active = inhibition above about 80%
* marks the source's active call; other numbers are inactive results; nt = no result shown. Rows were chosen to be rich in hits. Some 27% of all compounds tested hit in one or more screens of this group.

SMILES	CYP2C9 inh	CYP2C19 act	CYP2C9 activ	sEH activator	CYP2C19 inhib	sEH inh
Cc1ccc2nc(Cc3ccc(N)cc3)oc2c1	32	0.3	0.7	9	69*	-11
O=C(Nc1ccccc1C(F)(F)F)N1CCN(c2ccc3nncn3n2)CC1	72*	0.7	0.3	nt	32	nt
Cc1ccc2c(c1)C1CN(C)CCC1N2CC(=O)N(C)c1ccccc1 (centres undefined)	6	1	0.9	nt	3	nt
CN(C)c1ccc(C2N3CC4(C)CN2CC(C)(C3)C4O)cc1 (centres undefined)	-6	1	1.1	nt	1	nt
CC1CN(c2c3c(nc4ncnn24)CCCC3)CC(C)O1 (centres undefined)	-5	1.1	1	1	-12	0
Cc1ccc(C)n1NC(=O)c1ccc(O)cc1	32	1	0.7	8	2	-6
O=C(O)c1ccccc1C(=O)NCC(O)COCC1CC=CCC1 (centres undefined)	13	0.1	0.9	12	92*	-9
N#CC(c1ccc(Cl)nn1)c1ccccc1Cl (centres undefined)	7	0.7	0.9	1	32	-2
O=S(=O)(c1ccc(OCC(O)CN2CCC(Cc3ccccc3)CC2)cc1)N1CCOCC1 (centres undefined)	30	0.7	0.7	-9	31	7
CCOc1ccc2nc(NCCCNS(=O)(=O)c3ccccc3)c(C#N)cc2c1	55*	0.6	0.5	25	36	-25
COc1cc(NC(=O)C2CCCCC2)c2ncccc2c1	-111	0.6	2.1*	-11	38	13
O=C(NCC1CCCO1)C1C2C=CC3(CN(Cc4cccs4)C(=O)C13)O2 (centres undefined)	17	1	0.8	6	3	-10
COc1ccc(CNC(=O)CSc2ncnc3nc[nH]c23)cc1	17	0.4	0.8	-4	61*	4
O=c1oc2c(CN3CCOCC3)c(O)ccc2c2c1CCCC2	-104	1	2*	nt	4	nt
CC(=O)Nc1nc2ccccc2n1CCOc1ccccc1Cl	13	0.4	0.9	-11	60*	10
O=C(CCCOc1ccccc1)N1CCN(c2ccc(F)cc2)CC1	24	0.2	0.8	16	77*	-17
O=C(CC1NC(=O)NC1=O)Nc1ccccc1 (centres undefined)	68*	0.9	0.3	0	10	2
COc1ccc(-c2ccc(SCC(=O)NCc3ccco3)nn2)cc1	18	0.9	0.8	4	12	-4
Cc1ccc(CSc2nnc(-c3ccccc3N)c(=O)[nH]2)cc1	92*	0.8	0.1	3	15	-5
Cc1ccccc1OCC1Cc2c(nc(N)c(C#N)c2N)O1 (centres undefined)	-4	0.6	1	-1	42	-1
Cc1cc(C)nc(NC(=O)NS(=O)(=O)N2CCCCCC2)n1	-12	1.1	1.1	nt	-7	nt
O=C(Nn1cnnc1)c1ccc(F)c(S(=O)(=O)N2CCCCC2)c1	72*	0	0.3	9	99*	-9
CC1CCN(C(=O)CSc2nncn2-c2ccccn2)CC1	-25	1.1	1.2	8	-6	-10
Cc1ccc(-c2nc3ccc(NS(=O)(=O)c4ccccc4)cc3[nH]2)o1	100*	0	0	4	100*	-6
Cn1cc(C(=O)c2cccc(Cl)c2Cl)cc1C(=O)O	-8	1.1	1.1	11	-9	-8
COc1ccccc1-c1cc(C(=O)NC(C)c2ccccc2)no1 (centres undefined)	-179	0.9	2.8*	-15	10	14
O=C(O)c1ccc(Cn2cc(Cl)cn2)cc1	6	0.9	0.9	10	14	-9
O=C(CN1C(=O)c2ccccc2S1(=O)=O)NC1CCCCCC1	12	0.3	0.9	nt	66*	nt
CCc1nnc(NC(=O)CSc2nnc(CNc3cccc(C)c3)n2-c2ccccc2)s1	77*	0.5	0.2	9	51*	-9
COc1cccc(C2/C(=C(\O)c3c(C)nc4c(C)cccn34)C(=O)C(=O)N2CCCN(C)C)c1OC (centres undefined)	-1	1	1	nt	-4	nt
